Reference: PubChem BioAssay (NCATS)
Inconclusive results are not listed. Calls of active or inactive are those of the source. Calls follow the shape of the dose curve; as a rule, active = well fitted cell-killing curve with a large enough effect; inconclusive = small, poorly fitted or top-dose-only effect, or effect the other way; inactive = no such curve, though single readings can be large or run the other way. Where a SMILES comes first, the peptide text is derived from it. Bridges are numbered along the chain shown (N, C = ends). [ ]: non-standard residue; d: D form. The star is where a group is joined. ξ: configuration not given here. d(aThr) = C[C@@H](O)[C@@H](N)C(=O)O; ξThr(3R) = C[C@@H](O)C(N)C(=O)O; pGlu = O=C1CC[C@@H](C(=O)O)N1; X3 = CC[C@@H](C)CCCCC(=O)*; X2 = CC[C@H](C)CCCCC(=O)*; dDab = NCC[C@@H](N)C(=O)O; Dab = NCC[C@H](N)C(=O)O

Assay: qHTS assay to identify small molecule inhibitors of chordoma cells - UCH-1 (AID 1259355); also: nearly all actives have a fitted effect of over 55% in size
Conditions: UCH-1 chordoma viability, CellTiter-Glo, 48 h, combination, with auranofin plus four topoisomerase inhibitors; series mostly up to 46.1 µM; activity, negative = inhibition: at the top concentration
From the text: NIH Chemical Genomics Center [NCGC]
Chordoma is a rare and slow growing tumor that can occur anywhere along the spine, from the base of the skull to the tailbone. Current treatment options for chordoma is surgery and radiation therapy for those who are not candidates for surgery. But chordomas tend to return in the same location or surrounding areas of the original tumor after surgery and/or radiation. Chemotherapy can slow down the progression of the tumor. As chordoma is slow growing, the general cytotoxic agents that kill fast growing cells are ineffective, and some patients have been reported to respond to molecularly targeted drugs.
NCATS Pharmaceutical Collection (NPC) containing approximately 3000 clinically approved and investigational drugs were used to screen at 15 concentrations in a chordoma cell lines, UCH-1, to identify small molecule compounds that can inhibit chordoma cell growth.
NCGC Assay Protocol Summary:
Human chordoma cell line UCH-1 was dispensed at 800 per well in 4uL of culture medium into white solid bottom 1536-well plates (Corning Life Sciences, Corning, NY) using a Multidrop Combi (Thermo Scientific, Waltham, MA) dispenser. The assay plates were incubated at 37 C and 5% CO2 for an overnight, and then 23nL of compounds dissolved in DMSO and positive control were transferred using a Pintool station (Wako, San Diego, CA). Compound treatment was followed by the addition of 1uL of the combination compounds (1uM Auranofin, 500nM each of Camptothecin, Doxorubicin, Rubitecan, and Topotecan) and assay medium to each well of the assay plates using Flying Reagent Dispenser (FRD, Aurora Discovery, San Diego, CA). The assay plates were incubated at 37 C and 5% CO2 for 48hr. Then 5uL of CellTiter-Glo reagent (Promega Corporation, Madison, WI) was added to each well of the assay plates using FRD. After 30min incubation at room temperature, the luminescence signal was quantified using a ViewLux plate reader (PerkinElmer, Shelton, CT).
% is scaled to controls: 0 for no effect and ±100 for the full control effect.

Row | Structure (SMILES) | activity, negative = inhibition
1 | CC1=C(/C=C/C(C)=C/C=C/C(C)=C/C(=O)Oc2c(C)c(C)c3c(c2C)CC[C@@](C)(CCC[C@H](C)CCC[C@H](C)CCCC(C)C)O3)C(C)(C)CCC1 | -10% (inactive)
2 | CC(C)CN(C[C@@H](O)[C@H](Cc1ccccc1)NC(=O)O[C@@H]1CCOC1)S(=O)(=O)c1ccc(N)cc1 | -19.8% (inactive)
3 | CCCCCCCCCCCCCCCCCCCCCC(=O)Nc1ccn([C@@H]2O[C@H](CO)[C@@H](O)[C@@H]2O)c(=O)n1 | -6.29% (inactive)
4 | CNC(C)CCC=C(C)C (stereo not given) | 0.377% (inactive)
5 | NC(=O)c1cc[n+](CC2=C(C(=O)O)N3C(=O)[C@@H](NC(=O)C(c4ccccc4)S(=O)(=O)[O-])[C@H]3SC2)cc1 (stereo not given in full) | 17% [at 20.6 µM] (inactive)
6 | CC(CN(C)C)CN1c2ccccc2Sc2ccc(C(F)(F)F)cc21 (stereo not given) | -9.83% (inactive)
7 | NCCCC[C@H](N)C(=O)O | -12.7% (inactive)
8 | COc1cc2c(cc1OC)[C@@H](c1ccccc1)CN(C)CC2 | -17.8% (inactive)
9 | CC(C)[C@@H]1CC[C@@H](C)C[C@H]1OC(=O)c1ccccc1O | -0.806% (inactive)
10 | COc1cc2c(cc1OC)[C@@H](Cc1cc(OC)c(OC)c(OC)c1)[N+](C)(CCCOC(=O)CC/C=C/CCC(=O)OCCC[N+]1(C)CCc3cc(OC)c(OC)cc3[C@H]1Cc1cc(OC)c(OC)c(OC)c1)CC2 (stereo not given in full) | 1.95% (inactive)
11 | CC[C@H](C)[C@@H]1NC(=O)[C@H](Cc2ccc(O)cc2)NC(=O)[C@@H](N)CSSC[C@@H](C(=O)N2CCC[C@H]2C(=O)N[C@@H](CC(C)C)C(=O)NCC(N)=O)NC(=O)[C@H](CC(N)=O)NC(=O)[C@H](CCC(N)=O)NC1=O | -7.31% (inactive)
12 | CC[C@@H](C)[C@H](N)C(=O)O | -1.61% (inactive)
13 | CC[C@@H](C)CCCCC(=O)N[C@H](CCN)C(=O)N[C@@H](C(=O)N[C@H](CCN)C(=O)N[C@@H]1CCNC(=O)C([C@@H](C)O)NC(=O)[C@@H](CCN)NC(=O)[C@@H](CCN)NC(=O)[C@@H](CC(C)C)NC(=O)[C@@H](Cc2ccccc2)NC(=O)[C@@H](CCN)NC1=O)[C@@H](C)O (stereo partly drawn) (X3-[dDab][d(aThr)][dDab][dDab][dDab][dF][dL][dDab][dDab][ξThr(3R)]; lactam 4-C) | -11% (inactive)
14 | CC(C)[C@@H](C)/C=C/[C@@H](C)[C@H]1CC[C@H]2/C(=C/C=C3\C[C@@H](O)CC[C@@H]3C)CCC[C@]12C | -10.1% (inactive)
15 | CCCC(CCC)C(=O)OC1C[C@H]2CC[C@@H](C1)[N+]2(C)C (stereo not given in full) | -0.382% (inactive)
16 | O[C@@H]([C@H](O)[C@H](O)CBr)[C@H](O)CBr | -40.3% (inactive)
17 | CO | -17.1% (inactive)
18 | NC(=O)[C@H]1O[C@@H](O)[C@H](O)[C@@H](O)[C@@H]1O | -5.04% (inactive)
19 | CO[C@@]1(NC(=O)C2SC(=C(C(N)=O)C(=O)O)S2)C(=O)N2C(C(=O)O)=C(CSc3nnnn3C)CS[C@@H]21 (stereo not given in full) | -17.3% [at 20.6 µM] (inactive)
20 | CCCCC[C@H](O)/C=C/[C@H]1[C@H](O)CC(=O)[C@@H]1C/C=C\CCCC(=O)O | 1.79% (inactive)

Row | Structure (SMILES) | activity, negative = inhibition
21 | C[C@@H]1O[C@@H]1P(=O)(O)O | -6.06% (inactive)
22 | COC(=O)[C@H]1[C@H]2C[C@@H]3c4[nH]c5cc(OC)ccc5c4CCN3C[C@H]2C[C@H](OC)[C@@H]1OC | -8.98% (inactive)
23 | CNC(=O)c1c(I)c(C(=O)NCC(=O)Nc2c(I)c(C(=O)O)c(I)c(C(=O)NCCO)c2I)c(I)c(N(C)C(C)=O)c1I | 0.228% (inactive)
24 | O=C(NCCNCC(O)COc1ccc(O)cc1)N1CCOCC1 (stereo not given) | 4.29% (inactive)
25 | C[C@]12CC[C@@H]3c4ccc(OC(=O)c5ccccc5)cc4CC[C@H]3[C@@H]1CC[C@@H]2O | -24% (inactive)
26 | CCCCC(CC)COS(=O)(=O)O (stereo not given) | -16.3% (inactive)
27 | CC(=O)Oc1cc(C(F)(F)F)ccc1C(=O)O | 5.32% [at 20.6 µM] (inactive)
28 | COC(=O)CC[C@H](N)C(=O)O | 2.85% (inactive)
29 | COc1ccc(C[C@H](C)NC[C@@H](O)c2ccc(O)c(NC=O)c2)cc1 | -34.8% (inactive)
30 | O=C(O)Cc1cc(I)c(Oc2ccc(O)c(I)c2)c(I)c1 | 3.45% [at 20.6 µM] (inactive)
31 | CC[C@H](C)[C@H](NC(=O)[C@H](Cc1ccccc1)NC(=O)[C@H](C)NC(=O)[C@H](CC(=O)O)NC(=O)[C@H](CCCCN)NC(=O)[C@H](CO)NC(=O)[C@@H]1CCCN1C(=O)[C@@H]1CCC(=O)N1)C(=O)NCC(=O)N[C@@H](CC(C)C)C(=O)N[C@@H](CCSC)C(N)=O ([pGlu]PSKDAFIGLM-NH2) | -8.65% (inactive)
32 | Cc1ccc(C(C)(C)c2ccc(C)cc2)cc1 | -16.1% (inactive)
33 | OB(O)O | -9.64% (inactive)
34 | Cc1ccc(S(=O)(=O)O)cc1C | -1.06% (inactive)
35 | CCCCC/C=C\CCC(=O)N[C@H]1[C@H](Oc2c3cc4cc2Oc2ccc(cc2Cl)[C@@H](O[C@@H]2O[C@H](CO)[C@@H](O)[C@H](O)[C@H]2NC(C)=O)[C@@H]2NC(=O)[C@H](NC(=O)[C@@H]4NC(=O)[C@H]4NC(=O)[C@@H](Cc5ccc(c(Cl)c5)O3)NC(=O)[C@H](N)c3ccc(O)c(c3)Oc3cc(O)cc4c3)c3ccc(O)c(c3)-c3c(O[C@H]4O[C@H](CO)[C@@H](O)[C@H](O)[C@@H]4O)cc(O)cc3[C@@H](C(=O)O)NC2=O)O[C@H](CO)[C@@H](O)[C@@H]1O | -6.81% [at 20.6 µM] (inactive)
36 | OC[C@H]1O[C@@H]2O[C@H]3[C@H](O)[C@@H](O)[C@@H](O[C@H]4[C@H](O)[C@@H](O)[C@@H](O[C@H]5[C@H](O)[C@@H](O)[C@@H](O[C@H]6[C@H](O)[C@@H](O)[C@@H](O[C@H]7[C@H](O)[C@@H](O)[C@@H](O[C@H]1[C@H](O)[C@H]2O)O[C@@H]7CO)O[C@@H]6CO)O[C@@H]5CO)O[C@@H]4CO)O[C@@H]3CO | -11.1% (inactive)
37 | c1ccc2c(c1)Sc1ccccc1N2CCN1CCCC1 | -12% (inactive)
38 | CCC[C@@H]1C[C@@H](C(=O)N[C@@H]([C@H]2O[C@H](SC)[C@H](O)[C@@H](O)[C@H]2O)[C@H](C)Cl)N(C)C1 | 16.9% (inactive)
39 | CC12CCC(C[N+](C)(CCC[N+](C)(C)C)C1)C2(C)C (stereo not given) | -20.5% (inactive)
40 | CC[C@H](C)CCCCC(=O)N[C@@H](CCN)C(=O)N[C@H](C(=O)N[C@@H](CCN)C(=O)N[C@H]1CCNC(=O)[C@@H]([C@H](C)O)NC(=O)[C@H](CCN)NC(=O)[C@H](CCN)NC(=O)[C@H](CC(C)C)NC(=O)[C@@H](CC(C)C)NC(=O)[C@H](CCN)NC1=O)[C@@H](C)O (X2-[Dab]T[Dab][Dab][Dab][dL]L[Dab][Dab][dT]; lactam 4-C) | -2.58% [at 20.6 µM] (inactive)
